Consider 14 compounds from PubChem BioAssay.

Calls of active or inactive are those of the source.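 The calls were made as follows, unless noted: active = inhibition at or above 50% at 10 µM; inactive = inhibition below 50%.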

A short description of assay [1]: inhibitors of TNFa-induced NFkB p65 translocation, primary screen, imaging, HUVEC, MLSMR starter and 10KST1 sets (AID 438;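 active = inhibition above 20% together with a positive visual image hit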;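 also: compound added about 3h40 before a 20 min TNFalpha stimulation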;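 as to inhibition: signal is the nuclear over cytoplasmic p65 intensity ratio per well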). The following applies: HUVEC TNFa-induced p65 nuclear translocation; cell count: measured here: nuclei count (cytotoxicity indicator), at 2.08 µM; inhibition: at 2 µM, stronger effect = higher value, 0% TNFa-plus-vehicle, 100% no-TNFa wells.
Assay [2] is described as follows: inhibitors of mutant huntingtin aggregation, primary screen, imaging, exon1htt(103Q)mCFP cells, high-content imaging (AID 483;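 active = visual image review flags a hit and inhibition of aggregation exceeds 20%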;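 also: compound exposure lasted 3 days before fixation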;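 as to nuclei count: percent of the per-plate median nuclei count of sample wells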). The settings on record: exon1htt(103Q)mCFP cell line, aggregate imaging, at 2 µM; inhibition of aggregation: stronger effect = higher value; nuclei count: measured here: cell count, toxicity.
Assay [3] can be described thus: inhibitors of E-selectin induction by TNFa, primary screen, imaging, HUVEC, immunofluorescence, MLSMR starter and 10KST1 sets (AID 487;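 active = visually confirmed hit in the image check and inhibition above 20%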;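 as to inhibition: signal is fraction of cell area covered by stained E-selectin grains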;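 as to nuclei count: 100% = median nuclei count of all wells on the same plate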). The settings on record: HUVEC TNFalpha-induced E-selectin immunofluorescence imaging, at 2 µM; inhibition: stronger effect = higher value; nuclei count: measured here: cell number, toxicity.
For assay [4], the target named is Voltage-gated potassium channel subunit beta-2 (Rattus norvegicus) (UniProt P62483). Description: KvBeta enzyme negative modulators, primary screen, biochemical, NADPH fluorescence (AID 622;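 active = fluorescence slope higher than the sample average by over 3 SD, cut at about -0.22 in these data, passing the limit was not always enough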;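 also: slope of raw intensity against log time taken from 70 to 1610 s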). The following applies: recombinant KvBeta, 4-cyanobenzaldehyde reduction, at 10 µM, stronger effect = higher value.
Sequence of Voltage-gated potassium channel subunit beta-2 (Rattus norvegicus) (P62483 whole entry, looked up): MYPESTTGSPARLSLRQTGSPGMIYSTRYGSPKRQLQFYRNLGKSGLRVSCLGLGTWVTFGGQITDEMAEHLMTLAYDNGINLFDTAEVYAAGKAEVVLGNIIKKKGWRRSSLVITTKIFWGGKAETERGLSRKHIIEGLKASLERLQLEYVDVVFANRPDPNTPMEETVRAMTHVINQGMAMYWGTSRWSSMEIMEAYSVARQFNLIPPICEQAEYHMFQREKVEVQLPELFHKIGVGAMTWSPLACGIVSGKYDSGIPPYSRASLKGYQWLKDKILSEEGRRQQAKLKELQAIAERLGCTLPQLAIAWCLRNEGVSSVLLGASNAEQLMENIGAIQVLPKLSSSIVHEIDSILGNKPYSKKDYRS
Assay [5] has the same target. As to the kind of experiment: KvBeta positive modulators, primary screen, biochemical, NADPH fluorescence (AID 623;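 active = NADPH fluorescence slope more negative than the mean of all samples by about 3 SD, 99.7% confidence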;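 also: fluorescence intensity change per second fitted from 20 to 320 s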). The following applies: Recombinant KvBeta, NADPH fluorescence decrease slope, 10 min; at 10 µM; stronger effect = lower value.
Assay [6] deals with Alpha-2C adrenergic receptor (Homo sapiens) (UniProt P18825). Description: modulators of alpha2C/GIRK thallium flux, primary screen, cell-based, HEK293 alpha2C/GIRK1/2 (AID 624;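 active = fluorescence slope after compound addition differing from the mean of all screened samples at 99.7% confidence, in either direction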;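 also: slope of fluorescence ratio to pre-addition baseline per second over 15 to 24 s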). The following applies: thallium flux BTC fluorescence, at 10 µM, actives lie on both sides.
Sequence of Alpha-2C adrenergic receptor (Homo sapiens) (P18825 whole entry, looked up): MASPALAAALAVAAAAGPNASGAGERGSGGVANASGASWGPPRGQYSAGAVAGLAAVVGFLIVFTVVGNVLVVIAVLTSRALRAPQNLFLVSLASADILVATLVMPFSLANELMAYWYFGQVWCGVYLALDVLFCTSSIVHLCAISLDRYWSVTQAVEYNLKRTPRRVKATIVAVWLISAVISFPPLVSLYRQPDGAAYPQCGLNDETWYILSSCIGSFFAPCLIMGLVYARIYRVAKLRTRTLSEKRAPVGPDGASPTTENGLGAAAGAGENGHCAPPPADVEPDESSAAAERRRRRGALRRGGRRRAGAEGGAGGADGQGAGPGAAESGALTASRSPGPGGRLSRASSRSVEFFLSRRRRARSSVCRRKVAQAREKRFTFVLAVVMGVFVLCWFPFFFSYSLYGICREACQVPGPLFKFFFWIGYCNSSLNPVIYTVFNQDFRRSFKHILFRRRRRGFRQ
A short description of assay [7]: inhibitors of Sendai virus-induced IRF3 signaling, primary screen, TLR/RLR signaling modifier project, cell-based, Sendai virus stimulus, luciferase, 10K MLSCN set (AID 602276).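 Also: firefly luciferase from ISG56 promoter only with Renilla not read in this screen; 0% = Sendai virus plus DMSO and 100% = medium plus DMSO without virus.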 The following applies: HEK293 RL24 IRF3 luciferase reporter, at 10 µM, stronger effect = higher value.
Assay [8] is described as follows: inhibitors of poly I:C-induced TLR3 signaling, primary screen, cell-based, poly I:C stimulus, luciferase, 10K MLSCN set (AID 602277;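 active = inhibition of the reporter signal at or above 50%; inactive = inhibition below 50%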). The following applies: HEK293-TLR3 RL24 IRF3 luciferase reporter, at 10 µM, stronger effect = higher value.

With `Cc1cc(S(=O)(=O)N2CCN(c3ccccc3C)CC2)ccc1F`, the cell count in assay [1] amounted to 651. Also, the inhibition is -8.1% (inactive) in assay [1], -131% (inactive) in assay [3], 14.2% (inactive) in assay [7] and 28.2% (inactive) in assay [8]. In assay [2], the inhibition of aggregation was -13.5% (inactive). Moreover, the values for the nuclei count in assay [2] and in assay [3] were 103% and 125%, respectively. Moreover, the fluorescence slope in assay [4] is -0.462 (inactive). Moreover, the NADPH fluorescence slope in assay [5] is 1.6e-05 (inactive). The slope in assay [6] is 0.00665 (inactive).
Turning to `COCc1cc(C)nc(Nc2ccc(C)cc2C)c1C#N`, the cell count in assay [1] is 635. Further, the inhibition in assay [1] was -12.3% (inactive); in assay [3] it was 24.1% (inactive); in assay [7], -5.46% (inactive); in assay [8], 12.7% (inactive). The inhibition of aggregation in assay [2] is -34.1% (inactive). Besides, the nuclei count was 113% in assay [2] and 120% in assay [3]. In assay [4], the fluorescence slope was -0.461 (inactive). Moreover, the NADPH fluorescence slope in assay [5] was 5.1e-08 (inactive). Besides, the slope in assay [6] was 0.00615 (inactive).
`CC(Oc1ccccc1)C(=O)NC1CCN(Cc2ccccc2)CC1` (centres undefined): the cell count in assay [1] was 705. For the same compound, the inhibition in assay [1] was -5.2% (inactive); in assay [3], 0.4% (inactive); in assay [7] it was 11.2% (inactive); in assay [8], 21.3% (inactive). In addition, the inhibition of aggregation in assay [2] is 2.1% (inactive). In addition, the nuclei count in assay [2] came to 108%; in assay [3], 103%. Moreover, the fluorescence slope in assay [4] was -0.418 (inactive). Further, the NADPH fluorescence slope in assay [5] is -1.8e-05 (inactive). For the same compound, in assay [6], the slope was 0.00578 (inactive).
Take `O=C(Nc1ccc(F)cc1F)NC1CC(=O)N(Cc2ccccc2)C1` (centres undefined): the cell count in assay [1] worked out at 664. The inhibition in assay [1] is 1.6% (inactive); in assay [3], 4.4% (inactive); in assay [7] it was -12.5% (inactive); in assay [8] it was 1.35% (inactive). The inhibition of aggregation in assay [2] is 22.4% (inactive). In addition, the nuclei count amounted to 66.3% in assay [2] and 103% in assay [3]. The fluorescence slope in assay [4] is -0.571 (inactive). The NADPH fluorescence slope in assay [5] is -1.6e-05 (inactive). The slope in assay [6] was 0.0068 (inactive).
For the compound `CCOc1cc(C2/C(=C(/O)c3ccc(OC(C)C)cc3)C(=O)C(=O)N2CCCOC)ccc1O` (centres undefined), the cell count in assay [1] amounted to 714. Further, the inhibition in assay [1] was -7.5% (inactive); in assay [3], -120% (inactive); in assay [7], 12.7% (inactive); in assay [8], 14.8% (inactive). For the same compound, the inhibition of aggregation in assay [2] was -20.2% (inactive). In addition, the nuclei count in assay [2] and in assay [3] was 111% throughout. Moreover, the fluorescence slope in assay [4] is -0.513 (inactive). Also, in assay [5], the NADPH fluorescence slope is 2e-05 (inactive). Moreover, the slope in assay [6] was 0.00381 (inactive).
Consider `CC1=Nn2c(nnc2-c2cc(-c3ccccc3)n[nH]2)SC1`, for which, in assay [1], the cell count is 574. The inhibition in assay [1] was -3.3% (inactive); in assay [3] it was 32.4% (inactive); in assay [7] it was 18.2% (inactive); in assay [8], 32.9% (inactive). The inhibition of aggregation in assay [2] was -6.6% (inactive). Besides, the nuclei count in assay [2] was 81.3%; in assay [3], 87.4%. Moreover, the fluorescence slope in assay [4] was -0.617 (inactive). Also, in assay [5], the NADPH fluorescence slope was -1.7e-05 (inactive). Moreover, the slope in assay [6] was 0.00561 (inactive).
`C/C(=C\C(=O)c1ccc(F)cc1)Nc1ccc(N2CCOCC2)cc1`: in assay [1], the cell count worked out at 412. Also, the inhibition in assay [1] is -7.9% (inactive); in assay [3], -1.4% (inactive); in assay [7], -13.9% (inactive); in assay [8], -43.6% (inactive). Moreover, the inhibition of aggregation in assay [2] is 20.9% (inactive). Besides, the nuclei count came out at 86.5% in assay [2] and 99.6% in assay [3]. Further, the fluorescence slope in assay [4] was -0.532 (inactive). Moreover, in assay [5], the NADPH fluorescence slope is 3.5e-06 (inactive). Moreover, the slope in assay [6] was 0.00495 (inactive).
In the case of `O=C1CC(c2cccnc2)c2cc3c(cc2N1)OCO3` (centres undefined), the cell count in assay [1] is 451. Further, the inhibition was -1.2% (inactive) in assay [1], -79.3% (inactive) in assay [3], 0.756% (inactive) in assay [7] and 25% (inactive) in assay [8]. Also, the inhibition of aggregation in assay [2] was -3.3% (inactive). Also, the nuclei count in assay [2] came out at 104%; in assay [3], 102%. Besides, in assay [4], the fluorescence slope was -0.527 (inactive). Moreover, in assay [5], the NADPH fluorescence slope was -6.9e-06 (inactive). Further, in assay [6], the slope is 0.00697 (inactive).
With `CC(=O)c1c(O)cc(C)n(Nc2nc(C)cc(C)n2)c1=O`, the cell count in assay [1] is 625. Moreover, the inhibition in assay [1] was -12.1% (inactive); in assay [3] it was 28.7% (inactive); in assay [7], -1.56% (inactive); in assay [8], -18.7% (inactive). For the same compound, the inhibition of aggregation in assay [2] is -23.4% (inactive). Also, the nuclei count came to 91.3% in assay [2] and 91.8% in assay [3]. In addition, the fluorescence slope in assay [4] was -0.343 (inactive). In assay [5], the NADPH fluorescence slope was -5.3e-05 (inactive). The slope in assay [6] is 0.00406 (inactive).
On to `CC(=O)CCc1ccc(OCCCCn2cncn2)cc1`, for which the cell count in assay [1] amounted to 513. Moreover, the inhibition in assay [1] was 6.8% (inactive); in assay [3], -58.4% (inactive); in assay [7], 1.5% (inactive); in assay [8] it was -5.67% (inactive). For the same compound, the inhibition of aggregation in assay [2] is 15.6% (inactive). Besides, the nuclei count amounted to 92.1% in assay [2] and 116% in assay [3]. The fluorescence slope in assay [4] was -0.625 (inactive). The NADPH fluorescence slope in assay [5] is -1.7e-05 (inactive). Further, the slope in assay [6] was 0.00807 (inactive).
With `O=C(CN(CC1CCCO1)C(=O)CCC(=O)Nc1ccccn1)NCC1CCCO1` (centres undefined), in assay [1], the cell count amounted to 634. Besides, the inhibition in assay [1] is -1.6% (inactive); in assay [3], -8.5% (inactive); in assay [7], 13.4% (inactive); in assay [8] it was 15.3% (inactive). Besides, in assay [2], the inhibition of aggregation was -13.7% (inactive). Besides, the nuclei count in assay [2] and in assay [3] was 122% in each case. Besides, in assay [4], the fluorescence slope was -0.421 (inactive). In assay [5], the NADPH fluorescence slope was -3e-05 (inactive). Moreover, the slope in assay [6] was 0.00568 (inactive).
Regarding `COCCOC(=O)C1=C(C)OC(N)=C(C#N)C1c1ccc2c(c1)OCO2` (centres undefined), the cell count in assay [1] worked out at 468. For the same compound, the inhibition was -0.5% (inactive) in assay [1], -87.8% (inactive) in assay [3], 5.43% (inactive) in assay [7] and 23.2% (inactive) in assay [8]. Also, in assay [2], the inhibition of aggregation is 12.6% (inactive). The nuclei count in assay [2] was 104%; in assay [3], 110%. Further, the fluorescence slope in assay [4] is -0.44 (inactive). In assay [5], the NADPH fluorescence slope was -3.9e-05 (inactive). In assay [6], the slope is 0.00523 (inactive).
`COc1ccc(S(=O)(=O)Cc2ccc(C(=O)N3CCN(Cc4ccccc4)CC3)o2)cc1`: the cell count in assay [1] is 583. The inhibition is -4.8% (inactive) in assay [1], -37.7% (inactive) in assay [3], -3.69% (inactive) in assay [7] and 28.9% (inactive) in assay [8]. Further, the inhibition of aggregation in assay [2] was 21.6% (inactive). The figures for the nuclei count in assay [2] and in assay [3] were 98.6% and 121%, respectively. Moreover, the fluorescence slope in assay [4] was -0.588 (inactive). Further, the NADPH fluorescence slope in assay [5] is -1.9e-05 (inactive). The slope in assay [6] was 0.0068 (inactive).
In the case of `O=C(Nc1cccc2ncccc12)c1ccc2c(c1)OCCO2`, in assay [1], the cell count worked out at 586. For the same compound, the inhibition was 2.2% (inactive) in assay [1], -8.1% (inactive) in assay [3], -12.7% (inactive) in assay [7] and -8.56% (inactive) in assay [8]. For the same compound, the inhibition of aggregation in assay [2] was 11.1% (inactive). Further, the nuclei count in assay [2] came to 101%; in assay [3] it was 81.2%. Moreover, the fluorescence slope in assay [4] was -0.46 (inactive). In addition, the NADPH fluorescence slope in assay [5] is -4.6e-05 (inactive). Also, in assay [6], the slope was 0.00308 (inactive).
